Test results from article PMC4336329 (PLoS ONE, 2015).
The whole screen tested about 310,000 compounds, of which about 2,200 (0.71%) showed an effect of 50% or more. The effect is printed as a negative number. Many of the other results were omitted from the sample, so strong results are more common in it than they were.

What follows are compounds tested against human ether-à-go-go-related gene (hERG) potassium channel (human, UniProt Q12809) (assay: primary screen, population patch clamp on CHO cells stably expressing hERG; higher = less effect of the substance).
Chain of human ether-à-go-go-related gene (hERG) potassium channel (Q12809 whole entry, looked up): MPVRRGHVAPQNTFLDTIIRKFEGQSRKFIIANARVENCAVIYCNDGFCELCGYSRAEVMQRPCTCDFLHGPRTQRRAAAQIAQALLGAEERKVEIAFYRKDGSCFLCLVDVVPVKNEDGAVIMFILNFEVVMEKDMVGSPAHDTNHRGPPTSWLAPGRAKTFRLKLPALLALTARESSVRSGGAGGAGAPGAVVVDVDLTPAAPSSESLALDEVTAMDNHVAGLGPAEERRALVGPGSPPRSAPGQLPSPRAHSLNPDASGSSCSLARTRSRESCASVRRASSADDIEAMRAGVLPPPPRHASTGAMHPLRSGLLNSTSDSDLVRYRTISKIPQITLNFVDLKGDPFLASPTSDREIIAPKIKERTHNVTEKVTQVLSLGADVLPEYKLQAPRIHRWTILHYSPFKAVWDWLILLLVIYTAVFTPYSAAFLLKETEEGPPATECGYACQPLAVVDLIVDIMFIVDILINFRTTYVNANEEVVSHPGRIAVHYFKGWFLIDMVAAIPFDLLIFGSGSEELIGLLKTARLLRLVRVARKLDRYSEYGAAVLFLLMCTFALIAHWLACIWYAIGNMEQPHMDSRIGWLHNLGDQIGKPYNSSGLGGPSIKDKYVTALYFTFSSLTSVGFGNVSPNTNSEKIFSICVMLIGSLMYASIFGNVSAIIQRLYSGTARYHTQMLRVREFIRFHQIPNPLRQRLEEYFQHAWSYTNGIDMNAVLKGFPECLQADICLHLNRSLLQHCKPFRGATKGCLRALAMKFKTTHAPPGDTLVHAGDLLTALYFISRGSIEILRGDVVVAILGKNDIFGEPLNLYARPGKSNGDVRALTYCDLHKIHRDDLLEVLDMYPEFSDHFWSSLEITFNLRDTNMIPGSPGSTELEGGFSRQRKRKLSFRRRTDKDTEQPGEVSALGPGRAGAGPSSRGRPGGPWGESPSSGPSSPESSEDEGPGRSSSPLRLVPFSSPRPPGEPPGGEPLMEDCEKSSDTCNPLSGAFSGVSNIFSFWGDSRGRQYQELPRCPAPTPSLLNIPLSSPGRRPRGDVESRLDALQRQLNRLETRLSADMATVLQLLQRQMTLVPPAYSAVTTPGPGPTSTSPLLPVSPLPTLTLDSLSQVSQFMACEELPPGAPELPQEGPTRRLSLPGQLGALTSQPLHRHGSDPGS
Procedure: Briefly, Chinese hamster ovary (CHO) cells stably expressing the hERG channel were dislodged from tissue culture flasks and dispensed into PPC plates. […] During the recording, background leak currents were estimated by a 100 ms step to -80 mV from an initial holding potential of -70 mV and subtracted from the subsequent current measurement. The campaign was conducted in two phases using slight differences in recording protocol. In the first phase, the initial voltage pulse used a 100 ms step to -30 mV from a holding potential of -70 mV, a 2 s conditioning step to +25 mV, and a 2 s test step to -30 mV. During the second phase of the screen, the potential during the conditioning step was raised to +45 mV. In both phases of the campaign, a secondary voltage pulse was applied using the same parameters as the second phase initial pulse. The initial and secondary pulses were applied in the absence of compound, and upon application of 1 μM and 10 μM test concentrations. Small molecule effects on hERG current density were quantified by […].

| Compound | hERG current change (%, negative = inhibition) at 1uM |
| --- | --- |
| CC(=O)Nc1ccc(NC(=O)C2CCN(C(=O)c3ccc([N+](=O)[O-])cc3)CC2)cc1 | 22.3% |
| CN(C)CCCOc1ccc2c(c1)Sc1ccccc1CC2=O.Cl | -53.3% |
| CCOC(=O)CSc1nc2ccccc2c(=O)n1CC1CCCC1 | -63.8% |
| O=C(C1CCCN(S(=O)(=O)c2cccc3cccnc23)C1)N1CCN(c2ccccc2F)CC1 (centres unmarked) | -27.5% |
| NS(=O)(=O)c1ccc(NC(=O)CSc2nc(Nc3ccccc3)nc(N3CCOCC3)n2)cc1 | 24.9% |
| O=C(CCNS(=O)(=O)c1ccccc1F)N1CCN(Cc2ccccc2)CC1 | 8.79% |
| COC(=O)c1ccc(S(=O)(=O)NCCSc2nnc3c4ccccc4n(C)c3n2)cc1 | 1.09% |
| Cc1cccc(C)c1NC(=O)CCCSc1nnc(N)s1 | 8.09% |
| Br.CCCn1c(=N)n(CC(=O)c2ccc(Cl)c(Cl)c2)c2ccccc21 | -17.7% |
| CC(=O)c1ccccc1OCC(O)CN1CCN(CCN2C(=O)c3cccc4cccc(c34)C2=O)CC1 (centres unmarked) | -73.5% |
| CCCOc1ccc(N2CC(C(=O)Nc3ccccc3C(=O)NC)CC2=O)cc1 (centres unmarked) | -56.5% |
| COc1ccccc1C1=NOC(C(=O)N2CCN(C(=O)c3ccco3)CC2)C1 (centres unmarked) | 8.33% |
| CCCC(C(=O)OCC)P(=O)(c1ccccc1)c1ccccc1 (centres unmarked) | -0.896% |
| COc1ccccc1/C=C/CN1CCCC(CCC(=O)NCc2ccc(F)c(F)c2)C1 (centres unmarked) | -26.2% |
| Cc1cccc(-c2ccc(NC(=O)C3CCN(CC4CC4)CC3)cc2)c1 | -5.16% |
| OC(CNCCNc1ncccc1C(F)(F)F)COc1ccc(F)cc1 (centres unmarked) | -25.6% |
| OCC1(Cc2ccccc2)CCCN(C2CCCC2)C1 (centres unmarked) | -3.43% |
| COc1ccc(S(=O)(=O)N2CCOCC2)cc1NC(=O)CCc1cc(OC)c(OC)c(OC)c1 | 2.32% |
| CCC(C)N(C)C(=O)c1cc2ccccc2c(-c2ccccc2Cl)n1 (centres unmarked) | -5.29% |
| CCOc1ccc(NC(=O)CN2CCN(CC(=O)Nc3ccc(C(=O)OC)cc3)CC2)cc1 | -48% |
| COc1cc(C)ccc1OCCCOc1ccccc1Br | 12.3% |
| COc1ccc(C(=O)NCc2nnc(SCC(=O)NCc3ccco3)o2)cc1OC | 14.2% |
| Cn1c(=O)n(C)c2cc(NC(=O)CSc3nnc(-c4ccccc4O)n3-c3ccccc3)ccc21 | 6.95% |

| Compound | hERG current change (%, negative = inhibition) at 1uM |
| --- | --- |
| O=C(COc1ccccc1Cl)NC(=S)Nc1ccc(CN2CCOCC2)cc1 | 15.7% |
| CCCCOc1ccc(C(O)(CCC)CCN2CCOCC2)cc1 (centres unmarked) | -11% |
| COc1cc(F)cc(-c2ccc3c(c2)c(-c2cccs2)c(-c2cc(OC)cc(OC)c2)n3C)c1 | 12.5% |
| CCOC(=O)C1(Cc2cccc(OC)c2)CCN(CCO)CC1 | 2.3% |
| Cc1nc(OCc2c(C)noc2C)c2ccccc2n1 | 13.1% |
| Cc1oc(-c2ccc(Cl)cc2)nc1CN1CCCC(C(=O)NCc2ccco2)C1 (centres unmarked) | -56.4% |
| COc1ccc(OCC(O)CN(C)C(=O)/C=C/c2cccc([N+](=O)[O-])c2)cc1 (centres unmarked) | -56.7% |
| CNc1nc2cc([N+](=O)[O-])c([N+](=O)[O-])cc2nc1NC | -3.16% |
| Cn1c(=O)[nH]c(=O)c2c1nc(SCCO)n2CCCc1ccccc1 | 5.4% |
| O=C(c1ccco1)N1CCN(Cc2nnc(-c3cccc(Br)c3)o2)CC1 | -51.6% |
| O=C1C=C(O)C(n2cncn2)C(c2ccc(F)cc2)C1 (centres unmarked) | -9.66% |
| Cc1ccccc1OCC(O)Cn1c(=N)n(Cc2ccccc2)c2ccccc21.Cl (centres unmarked) | -48.4% |
| Cc1oc(-c2cccc(Cl)c2)nc1CN1CCC(C(=O)NCC2CCCO2)CC1 (centres unmarked) | -31.8% |
| COc1ccc(OCC(=O)Nc2ccc3c(c2)nc(CCN2CCCCC2)n3C)cc1 | -31.3% |
| COC(=O)[C@H](C)NC(=O)Nc1ccc(C)c(C)c1 | 15.2% |
| Cc1ccc(N2CC(C(=O)Oc3cccc(N4C(=O)CCC4=O)c3)CC2=O)cc1 (centres unmarked) | -8.29% |
| Cc1ccc(CC(=O)N2CCN(c3ccc([N+](=O)[O-])cc3)CC2)cc1 | -30.4% |
| Cc1nonc1NC(=O)CSc1nnc(-c2ccoc2C)n1-c1cccc(Cl)c1 | -58.8% |
| Cc1cc(/C=N/NC(N)=S)c(C)n1-c1ccc(Cl)cc1 | 1.13% |
| CCC(=O)c1ccc(OCC(O)CNCc2ccc(F)cc2)cc1 (centres unmarked) | -12.8% |
| Cc1ccc(C)c(NC(=S)NNC(=O)c2csc(C(C)C)c2)c1 | 0.742% |
| COc1ccc(CNC(=O)CSc2n[nH]c(N)n2)cc1 | 14.9% |
| CCOC(=O)c1sc(NC(=S)NC(=O)c2cccc(Cl)c2)c(C(=O)OCC)c1C | 1.03% |

| Compound | hERG current change (%, negative = inhibition) at 1uM |
| --- | --- |
| CN(C)c1ccc(/C=N/NC(=O)c2ccn(C)n2)cc1 | 9.92% |
| CCC(=O)N1CCN(c2nc(C)nc3sc(C)c(C)c23)CC1 | -54% |
| COc1cccc(-c2nn(-c3ccc(C)cc3)cc2C(=O)NCC2CCCO2)c1 (centres unmarked) | -0.814% |
| Cc1cccn2c(=O)c3cc(S(=O)(=O)c4ccccc4)c(=N)n(Cc4cccnc4)c3nc12 | -3.7% |
| COc1ccc(-n2nnnc2SCC(=O)Nc2nnc(C)s2)cc1OC | -7.62% |
| CCOC(=O)C1(CCOc2ccccc2)CCN(Cc2ccc(OCCO)cc2)CC1 | -85.1% |
| COc1ccc(CCN(C)C2CCCN(S(=O)(=O)c3ccc(C)cc3)C2)cc1OC (centres unmarked) | -82.1% |
| C/C(=N/NC(=O)c1ccc2c(c1)OCO2)c1cccc(NC(=O)C(C)(C)C)c1 | 9.89% |
| COc1ccc(C(=O)C2CCCN(Cc3cn(C)nc3-c3ccccc3)C2)cc1F (centres unmarked) | -19.1% |
| O=C(COc1ccc(Cl)cc1)N1CCN(Cc2ccc([N+](=O)[O-])cc2)CC1.O=C(O)C(=O)O | -76.4% |
| COC(=O)c1oc2ccc(OC)cc2c1N | 14.9% |
| COCCn1c(=NC(=O)c2cccs2)sc2cc(NC(C)=O)ccc21 | 0.283% |
| COCCCNc1nc2c(-c3cccc(C)c3)nnn2c2ccc(Cl)cc12 | 13.3% |
| COc1ccc(-c2c[n+]3c(n2-c2ccccc2)CCCCC3)cc1.[Br-] | 2.74% |
| CCOCCCn1c(=NC(C)=O)c(C(=O)OCC)cc2c(=O)n3ccccc3nc21 | -4.7% |
| O=c1c(C=NCCCn2ccnc2)c(-c2ccccc2)[nH]n1-c1nc2ccccc2s1 | -26.9% |
| Cc1ccc(OCC(O)Cn2c(=N)n(CCN3CCCCC3)c3ccccc32)cc1.Cl (centres unmarked) | -30.1% |
| CCOC(=O)c1c(NC(=O)CN2CCOCC2)sc2c1CC(C)(C)OC2 | 11.7% |
| Cc1ccc(N2CC(C(=O)Nc3ccc(S(=O)(=O)N4CCOCC4)cc3)CC2=O)cc1Cl (centres unmarked) | 7.84% |
| Cc1c(CCC(=O)N2CCC[C@H]2C(=O)O)c(=O)oc2c(C)c3oc4c(c3cc12)CCCC4 | 21.1% |
| CC(OC(=O)c1ccco1)C(=O)Nc1ccc(Cl)cn1 (centres unmarked) | 5.93% |
| CN(C)CCN(C(=O)C1=COCCO1)c1nc2ccc(F)cc2s1.Cl | -57.7% |
| CC(Nc1nc(N2CCN(S(C)(=O)=O)CC2)nc2ccccc12)c1ccccc1 (centres unmarked) | -14% |

| Compound | hERG current change (%, negative = inhibition) at 1uM |
| --- | --- |
| Cc1ccc(Cl)cc1NS(=O)(=O)Cc1ccccc1 | 14.1% |
| CC(=O)c1ccc2c(c1)OCCOCCOCCOCCO2 | -3.2% |
| Cc1ccc(-c2nnc3ccc(SCC(=O)NCc4ccco4)nn23)cc1 | 4.96% |
| CCCCN1C(=O)NC(=O)/C(=C/c2cnc(SC)nc2)C1=O | 7.6% |
| O=C(Nc1ccc(F)cc1)N1CCCC(c2nc3c(nnn3Cc3ccccc3Cl)c(=O)[nH]2)C1 (centres unmarked) | 13.4% |
| O=C1c2ccccc2C(=O)N1CCCc1nc(-c2ccccn2)no1 | -4.38% |
| O=C(CN1CCN(CC(=O)Nc2ccccn2)CC1)Nc1ccccn1 | -9.95% |
| Cc1ccc(CN2CCC(NC(=O)c3ccccc3)CC2)cc1 | -52.8% |
| CCOc1ccc(CN(C)C(C)C(=O)NCc2ccccc2)cc1 (centres unmarked) | -21.7% |
| O=C(NCCN1CCOCC1)c1cc2c(=O)n3ccccc3nc2n1Cc1ccccc1 | 8.53% |
| O=C(NCCN1CCOCC1)c1ccc(N2CCCC2)c([N+](=O)[O-])c1 | -2.75% |
| O=C(CCOc1ccccc1)Nc1ccnn1C1CCN(CCc2ccccc2)CC1 | -51.4% |
| CCOc1ccc(CN2CCN(Cc3cccn3-c3ncccn3)CC2CCO)cc1 (centres unmarked) | -84% |
| COc1ccc(-n2cnnc2SCC(=O)N2CCN(S(=O)(=O)c3ccccc3)CC2)cc1 | 1.1% |
| OC(COCc1ccco1)CN1CCN(C(c2ccccc2)c2ccccc2)CC1 (centres unmarked) | -79.1% |
| Cc1cc(NC(=O)CCC(=O)N(c2cccnc2)C(C(=O)NC2CCCC2)c2ccccc2F)no1 (centres unmarked) | 8.56% |
| CCN(c1ccccc1)S(=O)(=O)c1ccc2[nH]c(=O)[nH]c2c1 | 8.82% |
| CCn1cc(C(=O)NCCCN2CCCC2)c(=O)c2cc(S(=O)(=O)N3CCc4ccccc4C3)ccc21 | 6.45% |
| CCC(C)C1C(C#N)=C(N)Oc2n[nH]c(C)c21 (centres unmarked) | 14.1% |
| CN(CCC#N)C(=O)COc1ccc(Br)cc1Cl | 3.5% |
| COC(=O)c1sccc1-n1cccc1C(=O)N1CCOCC1 | -11.6% |
| COc1ccc(CN2CCN(CC3CC3)CC2CCO)c(C)c1C (centres unmarked) | 13.2% |
| COc1ccc(NC(=O)C2CCCN(S(=O)(=O)c3ccc(Cl)cc3)C2)cc1OC (centres unmarked) | 10.9% |
